Reference: the supplement of paper PMC11732987, “Enantioselective OTUD7B fragment discovery through chemoproteomics screening and high-throughput optimisation” (Communications Chemistry, 2025)

Legend:
Test in all cases: log2 ratio of Biotin-Ahx-Ub-VS probe labelling (fragment/DMSO); higher = less target engagement (more negative = stronger competition), active = hit call of the paper (q ≤ 0.05, log2 ratio ≤ -1)
Settings in all cases: compound concentration: 200 uM; treatment time: 3 h
USP34 = USP34 (UniProt Q70CQ2)
Procedure, shortened: (§1)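 Each value is an average log2 ratio of fragment to vehicle, tested by unpaired t-test. The underlying Spectronaut label-free quantities were global-median-normalised, and only proteins with ≥2 unique peptides were included. Triplicate HEK293T lysate samples (495 µg) were exposed to fragment at 200 µM or vehicle for 3 h, then to Biotin-Ahx-Ub-VS at 0.5 µM final for 1 h, before NeutrAvidin enrichment of labelled DUBs, LysC and trypsin digestion, and diaPASEF LC-MS/MS.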

USP36 = target: T1, USP36 (UniProt Q9P275)
T1 sequence (whole entry): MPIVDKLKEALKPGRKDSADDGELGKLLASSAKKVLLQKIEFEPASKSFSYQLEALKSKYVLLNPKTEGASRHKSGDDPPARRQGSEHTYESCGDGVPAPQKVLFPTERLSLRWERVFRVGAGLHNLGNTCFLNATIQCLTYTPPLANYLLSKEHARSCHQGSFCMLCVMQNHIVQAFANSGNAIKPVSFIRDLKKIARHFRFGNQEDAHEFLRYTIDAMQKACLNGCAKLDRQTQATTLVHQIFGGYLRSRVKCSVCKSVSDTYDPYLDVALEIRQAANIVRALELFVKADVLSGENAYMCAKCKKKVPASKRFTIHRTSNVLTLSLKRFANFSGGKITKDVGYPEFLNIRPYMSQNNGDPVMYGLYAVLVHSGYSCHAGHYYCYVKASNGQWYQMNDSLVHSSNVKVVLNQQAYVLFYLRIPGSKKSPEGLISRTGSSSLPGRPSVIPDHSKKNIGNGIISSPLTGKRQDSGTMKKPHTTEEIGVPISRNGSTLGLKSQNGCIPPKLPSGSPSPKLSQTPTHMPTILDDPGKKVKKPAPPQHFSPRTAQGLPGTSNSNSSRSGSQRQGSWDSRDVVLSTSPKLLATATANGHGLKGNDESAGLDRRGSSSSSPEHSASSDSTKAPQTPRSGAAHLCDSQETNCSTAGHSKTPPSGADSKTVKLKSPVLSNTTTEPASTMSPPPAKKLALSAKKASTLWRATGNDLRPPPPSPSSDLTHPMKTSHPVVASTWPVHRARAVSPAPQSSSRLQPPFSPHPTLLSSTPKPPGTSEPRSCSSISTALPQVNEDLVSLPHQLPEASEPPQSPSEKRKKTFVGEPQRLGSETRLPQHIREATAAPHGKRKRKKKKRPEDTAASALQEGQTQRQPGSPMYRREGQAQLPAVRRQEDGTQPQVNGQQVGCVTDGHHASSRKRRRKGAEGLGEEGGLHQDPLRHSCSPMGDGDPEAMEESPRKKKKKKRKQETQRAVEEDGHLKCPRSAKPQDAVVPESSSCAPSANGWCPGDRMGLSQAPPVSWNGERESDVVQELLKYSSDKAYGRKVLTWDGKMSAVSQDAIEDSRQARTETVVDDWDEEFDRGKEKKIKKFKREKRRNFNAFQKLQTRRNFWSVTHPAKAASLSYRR
Procedure, shortened: as §1

USP38 = target: T2, USP38 (UniProt Q8NB14)
T2 sequence (whole entry): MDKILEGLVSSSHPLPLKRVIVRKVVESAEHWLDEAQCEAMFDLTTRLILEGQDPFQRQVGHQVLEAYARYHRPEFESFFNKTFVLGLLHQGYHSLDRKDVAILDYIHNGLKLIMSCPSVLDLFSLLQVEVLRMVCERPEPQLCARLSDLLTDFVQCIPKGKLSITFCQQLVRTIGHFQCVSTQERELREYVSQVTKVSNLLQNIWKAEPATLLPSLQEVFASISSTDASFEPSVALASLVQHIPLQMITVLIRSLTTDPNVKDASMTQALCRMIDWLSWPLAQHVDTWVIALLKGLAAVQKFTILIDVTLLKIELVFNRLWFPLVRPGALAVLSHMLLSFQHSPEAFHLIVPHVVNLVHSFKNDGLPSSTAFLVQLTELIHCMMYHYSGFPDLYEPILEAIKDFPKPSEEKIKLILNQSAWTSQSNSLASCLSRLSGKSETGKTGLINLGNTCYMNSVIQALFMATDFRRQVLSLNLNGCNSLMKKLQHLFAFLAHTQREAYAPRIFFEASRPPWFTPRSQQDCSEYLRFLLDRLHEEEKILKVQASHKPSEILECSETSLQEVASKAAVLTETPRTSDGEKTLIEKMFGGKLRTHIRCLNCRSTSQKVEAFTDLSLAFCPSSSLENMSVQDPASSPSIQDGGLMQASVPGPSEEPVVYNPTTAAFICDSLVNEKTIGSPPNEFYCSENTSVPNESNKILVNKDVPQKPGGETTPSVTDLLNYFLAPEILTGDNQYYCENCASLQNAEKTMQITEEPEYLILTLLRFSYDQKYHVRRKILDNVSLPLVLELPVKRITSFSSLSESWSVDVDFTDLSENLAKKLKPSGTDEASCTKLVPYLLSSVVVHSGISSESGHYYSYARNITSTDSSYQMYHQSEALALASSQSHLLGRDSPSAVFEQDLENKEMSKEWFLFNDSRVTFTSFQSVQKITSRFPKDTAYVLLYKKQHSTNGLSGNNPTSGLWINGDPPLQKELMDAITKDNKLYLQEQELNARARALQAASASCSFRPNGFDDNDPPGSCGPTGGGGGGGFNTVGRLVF
Procedure, shortened: as §1

USP39 = target: T3, USP39 (UniProt Q53GS9)
T3 sequence (whole entry): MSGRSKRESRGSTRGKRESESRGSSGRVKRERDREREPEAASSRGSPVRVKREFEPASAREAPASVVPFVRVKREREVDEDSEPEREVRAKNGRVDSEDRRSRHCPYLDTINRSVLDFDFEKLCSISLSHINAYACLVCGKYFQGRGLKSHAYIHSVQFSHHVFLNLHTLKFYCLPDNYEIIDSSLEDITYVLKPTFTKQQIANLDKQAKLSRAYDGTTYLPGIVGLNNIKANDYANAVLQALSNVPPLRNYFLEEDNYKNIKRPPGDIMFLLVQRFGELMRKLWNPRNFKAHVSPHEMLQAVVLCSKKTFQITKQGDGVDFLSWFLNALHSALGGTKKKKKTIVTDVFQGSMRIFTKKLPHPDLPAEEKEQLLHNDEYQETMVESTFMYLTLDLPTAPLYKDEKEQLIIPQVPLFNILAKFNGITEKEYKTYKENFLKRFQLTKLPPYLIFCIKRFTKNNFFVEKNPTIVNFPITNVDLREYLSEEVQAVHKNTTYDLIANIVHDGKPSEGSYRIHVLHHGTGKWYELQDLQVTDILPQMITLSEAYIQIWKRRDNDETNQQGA
Procedure, shortened: as §1

USP4 = target: T4, USP4 (UniProt Q13107)
T4 sequence (whole entry): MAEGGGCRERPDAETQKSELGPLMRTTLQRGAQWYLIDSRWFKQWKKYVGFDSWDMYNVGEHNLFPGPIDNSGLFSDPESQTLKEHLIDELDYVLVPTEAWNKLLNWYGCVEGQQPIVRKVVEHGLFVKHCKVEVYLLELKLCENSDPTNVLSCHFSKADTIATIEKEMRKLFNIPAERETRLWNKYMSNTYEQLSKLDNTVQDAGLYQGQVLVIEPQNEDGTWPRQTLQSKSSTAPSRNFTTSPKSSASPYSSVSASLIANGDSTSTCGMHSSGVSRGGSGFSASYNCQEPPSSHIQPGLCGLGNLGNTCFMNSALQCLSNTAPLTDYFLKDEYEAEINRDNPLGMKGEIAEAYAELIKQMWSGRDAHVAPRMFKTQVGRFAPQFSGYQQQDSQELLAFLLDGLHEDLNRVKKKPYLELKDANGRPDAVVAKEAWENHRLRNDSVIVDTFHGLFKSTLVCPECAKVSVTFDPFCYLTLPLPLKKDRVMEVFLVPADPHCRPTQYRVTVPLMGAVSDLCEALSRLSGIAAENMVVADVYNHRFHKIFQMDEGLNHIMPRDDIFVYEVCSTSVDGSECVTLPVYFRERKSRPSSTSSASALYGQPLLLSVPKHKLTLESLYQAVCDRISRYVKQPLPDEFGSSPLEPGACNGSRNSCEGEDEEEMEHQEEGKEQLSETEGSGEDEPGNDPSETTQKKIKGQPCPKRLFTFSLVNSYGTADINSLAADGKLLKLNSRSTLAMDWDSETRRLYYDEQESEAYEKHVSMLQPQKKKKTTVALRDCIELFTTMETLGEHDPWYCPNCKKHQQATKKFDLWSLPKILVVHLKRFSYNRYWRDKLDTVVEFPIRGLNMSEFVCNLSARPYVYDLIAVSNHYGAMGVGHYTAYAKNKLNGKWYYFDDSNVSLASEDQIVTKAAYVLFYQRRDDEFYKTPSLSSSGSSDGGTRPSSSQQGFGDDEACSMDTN
Procedure, shortened: as §1

Measured: log2 ratio of Biotin-Ahx-Ub-VS probe labelling

Sequence of USP34 (Q70CQ2 whole entry, the tested form may be a part): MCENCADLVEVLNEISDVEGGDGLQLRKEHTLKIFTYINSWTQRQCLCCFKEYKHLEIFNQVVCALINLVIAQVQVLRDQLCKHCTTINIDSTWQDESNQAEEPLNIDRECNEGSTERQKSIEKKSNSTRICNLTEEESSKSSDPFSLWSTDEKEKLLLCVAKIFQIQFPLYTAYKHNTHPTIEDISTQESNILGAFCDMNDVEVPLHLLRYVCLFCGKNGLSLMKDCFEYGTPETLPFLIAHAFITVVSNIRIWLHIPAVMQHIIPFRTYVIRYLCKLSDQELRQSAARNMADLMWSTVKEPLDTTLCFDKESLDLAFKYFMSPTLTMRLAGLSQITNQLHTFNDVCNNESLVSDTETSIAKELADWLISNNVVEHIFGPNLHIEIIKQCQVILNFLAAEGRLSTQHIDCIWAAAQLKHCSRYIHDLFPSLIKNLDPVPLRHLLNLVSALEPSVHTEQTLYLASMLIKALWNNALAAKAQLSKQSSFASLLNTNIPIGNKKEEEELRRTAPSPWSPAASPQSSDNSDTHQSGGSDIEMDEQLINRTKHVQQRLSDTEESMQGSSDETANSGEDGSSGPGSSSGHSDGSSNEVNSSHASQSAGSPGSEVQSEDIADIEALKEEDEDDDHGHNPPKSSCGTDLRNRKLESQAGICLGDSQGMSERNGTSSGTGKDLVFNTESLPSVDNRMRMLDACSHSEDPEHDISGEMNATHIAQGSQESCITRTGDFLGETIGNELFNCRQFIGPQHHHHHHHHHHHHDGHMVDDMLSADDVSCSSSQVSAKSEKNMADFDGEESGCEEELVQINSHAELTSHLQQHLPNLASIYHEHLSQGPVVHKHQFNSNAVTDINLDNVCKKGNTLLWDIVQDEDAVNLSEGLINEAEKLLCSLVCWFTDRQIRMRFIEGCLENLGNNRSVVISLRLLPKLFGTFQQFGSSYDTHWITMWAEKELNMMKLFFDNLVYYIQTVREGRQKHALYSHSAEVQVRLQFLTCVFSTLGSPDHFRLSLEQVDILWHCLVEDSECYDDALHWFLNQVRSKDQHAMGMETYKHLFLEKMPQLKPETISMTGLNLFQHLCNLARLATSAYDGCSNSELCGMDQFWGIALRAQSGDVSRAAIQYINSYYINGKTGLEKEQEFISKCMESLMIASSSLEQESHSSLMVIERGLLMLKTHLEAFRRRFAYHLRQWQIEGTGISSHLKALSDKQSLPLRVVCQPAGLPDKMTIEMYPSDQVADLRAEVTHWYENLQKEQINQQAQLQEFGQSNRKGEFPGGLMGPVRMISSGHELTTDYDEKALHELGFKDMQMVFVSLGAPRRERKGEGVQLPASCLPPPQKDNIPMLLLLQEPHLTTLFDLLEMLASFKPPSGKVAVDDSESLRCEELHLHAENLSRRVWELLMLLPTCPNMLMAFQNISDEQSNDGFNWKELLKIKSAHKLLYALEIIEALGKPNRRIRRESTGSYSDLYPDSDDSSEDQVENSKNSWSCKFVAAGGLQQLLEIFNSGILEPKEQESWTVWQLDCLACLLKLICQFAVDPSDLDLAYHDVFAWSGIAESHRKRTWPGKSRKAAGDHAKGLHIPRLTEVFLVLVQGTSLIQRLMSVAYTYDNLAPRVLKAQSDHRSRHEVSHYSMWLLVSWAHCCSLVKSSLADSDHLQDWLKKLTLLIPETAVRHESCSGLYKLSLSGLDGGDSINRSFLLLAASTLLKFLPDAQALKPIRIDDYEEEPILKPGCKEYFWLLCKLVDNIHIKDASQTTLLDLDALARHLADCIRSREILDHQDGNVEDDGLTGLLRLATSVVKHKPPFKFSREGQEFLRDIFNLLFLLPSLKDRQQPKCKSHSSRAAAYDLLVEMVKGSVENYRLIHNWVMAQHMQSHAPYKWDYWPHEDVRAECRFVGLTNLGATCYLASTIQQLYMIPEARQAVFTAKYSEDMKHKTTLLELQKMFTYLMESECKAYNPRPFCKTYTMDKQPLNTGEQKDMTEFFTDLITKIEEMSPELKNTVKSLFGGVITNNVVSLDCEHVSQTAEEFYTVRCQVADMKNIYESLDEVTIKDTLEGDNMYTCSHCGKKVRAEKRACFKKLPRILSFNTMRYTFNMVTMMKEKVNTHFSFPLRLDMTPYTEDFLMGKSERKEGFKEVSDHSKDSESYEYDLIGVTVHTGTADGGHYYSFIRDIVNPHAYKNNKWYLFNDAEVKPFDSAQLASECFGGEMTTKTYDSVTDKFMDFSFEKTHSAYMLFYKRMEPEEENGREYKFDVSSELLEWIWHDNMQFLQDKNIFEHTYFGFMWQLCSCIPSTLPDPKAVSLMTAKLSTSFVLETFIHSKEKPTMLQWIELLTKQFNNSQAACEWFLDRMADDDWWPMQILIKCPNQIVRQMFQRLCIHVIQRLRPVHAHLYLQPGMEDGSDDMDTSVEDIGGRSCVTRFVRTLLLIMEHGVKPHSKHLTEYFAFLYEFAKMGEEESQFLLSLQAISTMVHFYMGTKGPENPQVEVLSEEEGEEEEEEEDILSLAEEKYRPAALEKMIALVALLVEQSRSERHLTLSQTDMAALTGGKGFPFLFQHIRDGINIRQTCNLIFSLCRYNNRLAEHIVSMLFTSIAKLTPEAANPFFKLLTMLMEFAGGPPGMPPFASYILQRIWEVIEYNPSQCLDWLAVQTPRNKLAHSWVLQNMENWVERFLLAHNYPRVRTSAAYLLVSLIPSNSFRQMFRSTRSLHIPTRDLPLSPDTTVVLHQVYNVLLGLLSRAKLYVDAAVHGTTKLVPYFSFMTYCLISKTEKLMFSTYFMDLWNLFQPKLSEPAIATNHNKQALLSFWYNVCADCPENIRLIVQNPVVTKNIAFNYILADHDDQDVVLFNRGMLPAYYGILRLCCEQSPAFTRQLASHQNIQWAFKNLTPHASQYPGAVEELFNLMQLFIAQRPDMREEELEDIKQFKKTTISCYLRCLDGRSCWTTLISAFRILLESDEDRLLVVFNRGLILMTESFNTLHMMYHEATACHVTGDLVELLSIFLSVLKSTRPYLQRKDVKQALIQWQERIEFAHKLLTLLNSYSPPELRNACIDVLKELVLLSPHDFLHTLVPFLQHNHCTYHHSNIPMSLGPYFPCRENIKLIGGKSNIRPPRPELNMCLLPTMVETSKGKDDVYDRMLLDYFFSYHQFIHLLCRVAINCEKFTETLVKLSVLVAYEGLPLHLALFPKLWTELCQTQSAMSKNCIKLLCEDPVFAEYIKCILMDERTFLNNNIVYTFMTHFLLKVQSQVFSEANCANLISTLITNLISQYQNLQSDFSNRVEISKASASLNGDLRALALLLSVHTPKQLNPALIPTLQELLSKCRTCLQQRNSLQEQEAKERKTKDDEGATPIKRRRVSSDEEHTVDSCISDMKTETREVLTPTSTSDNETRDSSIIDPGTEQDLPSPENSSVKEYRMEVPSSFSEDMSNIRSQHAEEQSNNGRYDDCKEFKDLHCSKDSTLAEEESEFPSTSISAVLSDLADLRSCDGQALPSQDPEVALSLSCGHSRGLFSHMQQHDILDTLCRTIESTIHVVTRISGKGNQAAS

CN(C)S(=O)(=O)c1ccccc1CNC(=O)CCl
inactive: USP34 0.137 | USP36 -0.00554 | USP38 0.218 | USP39 0.237 | USP4 -0.0523
